According to PubChem BioAssay:
“And” between values parts separate entries of the source, which are not always exact repeats. Equal entries are not always repeated. Results filed as inconclusive are left out. The source made the active and inactive calls. Cut-off read from the data, not from the text of the source, unless noted: active = parasite load remaining mostly below about 12% (no sharp cut-off); inactive = mostly above about 10%.

Columns and labels:
[1] = liver-stage malaria parasite growth inhibition, primary screen, cell-based, HepG2, luciferase luminescence, HepG2 viability (AID 624349);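 note: 100% = mean of DMSO negative control wells on the same plate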; conditions: P. berghei liver stage in HepG2, luciferase luminescence, concentration not given here; parasite load remaining: stronger effect = lower value; viability: measured here: HepG2 viability without parasites
[2] = stimulators of nuclear beta-catenin in C2C12, primary screen, imaging, WNT3A-conditioned medium, mouse C2C12, NPC library (AID 1117326; in the data active = nuclear beta-catenin stimulation mostly above about 4.2%, no sharp cut-off; inactive = mostly below about 10%; note: reference of the scale not given here); conditions: stronger effect = higher value
[3] = stimulators of insulin release from INS-1E, primary screen, cell-based, 5 mM glucose, NPC library (AID 1117329;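 active = compound raises insulin release from rat beta cells at 5 mM glucose, no numeric limit stated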; note: reference of the scale not given here); conditions: rat INS-1E insulin secretion, at 10 µM, stronger effect = higher value
[4] = growth inhibition of GSK3B-pretreated HCT116 cells – cell-based, CellTiter-Glo, 0.2 to 20 µM (AID 1117336;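 active = compounds lowering colon cancer cell viability after pretreatment blocking the GSK3B kinase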); conditions: HCT116 viability after GSK3B inhibitor, at 20 µM, stronger effect = higher value
[5] = inhibition of endothelial tube formation, primary screen, imaging, VEGF stimulated, CD31 staining, tube area, NPC library (AID 1117340;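 active = compound that reduces growth-factor-driven endothelial tube area in a mixed cell culture, no cutoff stated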); conditions: VEGF-stimulated ADSC/ECFC co-culture, at 10 µM, stronger effect = higher value
[6] = glucagon-like peptide 1 release enhancers, primary assay, NCI-H716 cell line, NPC library (AID 1117341;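 active = compound raises GLP1 secretion from the human gut endocrine cells, with no numeric limit stated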; note: reference of the scale not given here); conditions: NCI-H716 cells, at 10 µM, stronger effect = higher value
[7] = HCT116 colon cancer cell growth inhibition, primary screen, CellTiter-Glo luminescence, NPC library (AID 1117342;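 active = compounds that lower survival of HCT116 colon cancer cells in the luminescence readout, no numeric limit stated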); conditions: at 20 µM (top of the series)
[8] = CellTiter-Glo luminescent readout of SW480 viability loss, NPC library primary (AID 1117343;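 active = compounds that lower viability of the colon cancer cells in the luminescence readout, with no numeric limit stated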); conditions: CellTiter-Glo luminescence; at 20 µM (top of the series) unless noted
[9] = decreased DLD-1 cellular survival, CellTiter-Glo luminescent readout, NPC compound collection, primary HTS (AID 1117346;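 active = compounds that lower survival of DLD-1 colon cancer cells in the luminescence readout, no cutoff given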); conditions: DLD-1 viability, CellTiter-Glo luminescence; at 20 µM (top of the series)
[10] = test system: Aerobactin synthetase IucA (Klebsiella pneumoniae); test: IucA aerobactin synthetase inhibitors, biochemical, Tocris library, absorbance (AID 1345561; call rule not given here;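 note: 100% = enzyme without compound and 0% = no enzyme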); conditions: purified IucA enzyme assay, absorbance (OD) read-out; stronger effect = lower value;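 tested at 8 µM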
[11] = survival rescue of mitochondrial mutant cells in low glucose, primary screen, MELAS cybrids, Rieske KO mouse fibroblasts, CellTiter-Glo (AID 1508586;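 active = mean z-score across replicates of 1.96 or higher in either the MELAS or the Rieske mutant cell line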;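 note: z relative to plate mean and SD of compound and empty wells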)
[12] = viability rescue of complex I mutant cybrids, primary screen, cell-based, galactose medium, ATP luminescence (AID 1645843;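 active = z-score of at least 1.8 in each of two replicates, scored against plate mean and spread of sample wells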;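 note: positive z means more ATP and so rescue of galactose-driven cybrid death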); conditions: complex I mutant cybrid cells, 72 h, stronger effect = higher value
[13] = growth inhibition of DIPG glioma cells, dose response, cell-based, SU-DIPG-XVII, MIPE5.0, CellTiter-Glo, qHTS (AID 1347060; cut-off not given, nearly all actives have AC50 up to about 26 µM); conditions: SU-DIPG-XVII viability, CellTiter-Glo ATP luminescence
[14] = growth inhibition of DIPG glioma cells, dose response, cell-based, SU-DIPG-XIII, MIPE4.0, CellTiter-Glo, qHTS (AID 1347061; cut-off not given, nearly all actives have AC50 up to about 37 µM;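 note: cells exposed to compound for 48 hours before readout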); conditions: SU-DIPG-XIII viability, CellTiter-Glo ATP luminescence
[15] = growth inhibition of DIPG glioma cells, dose response, cell-based, JHH-DIPG-1, MIPE4.0, CellTiter-Glo, qHTS (AID 1347062; cut-off not given, nearly all actives have AC50 up to about 27 µM); conditions: JHH-DIPG-1 viability, CellTiter-Glo ATP luminescence
[16] = SU-DIPG-XXV glioma cell viability, MIPE5.0 library, qHTS (AID 1347068; cut-off not given, nearly all actives have IC50 up to about 30 µM)
[17] = biological target: NAD(+) hydrolase SARM1 (Homo sapiens) (UniProt Q6SZW1); test: SARM1 TIR NADase inhibitors, cell lysate, NAD-Glo luminescence (AID 1508614;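 active = compound whose remaining NAD level is above about 45 nM, limit read from the data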;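 note: higher remaining NAD means stronger inhibition of SARM1 NADase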); conditions: SAM-TIR HEK293T lysate NADase, at 1 µM, stronger effect = higher value
NAD(+) hydrolase SARM1 (Homo sapiens), sequence (Q6SZW1 whole entry, looked up): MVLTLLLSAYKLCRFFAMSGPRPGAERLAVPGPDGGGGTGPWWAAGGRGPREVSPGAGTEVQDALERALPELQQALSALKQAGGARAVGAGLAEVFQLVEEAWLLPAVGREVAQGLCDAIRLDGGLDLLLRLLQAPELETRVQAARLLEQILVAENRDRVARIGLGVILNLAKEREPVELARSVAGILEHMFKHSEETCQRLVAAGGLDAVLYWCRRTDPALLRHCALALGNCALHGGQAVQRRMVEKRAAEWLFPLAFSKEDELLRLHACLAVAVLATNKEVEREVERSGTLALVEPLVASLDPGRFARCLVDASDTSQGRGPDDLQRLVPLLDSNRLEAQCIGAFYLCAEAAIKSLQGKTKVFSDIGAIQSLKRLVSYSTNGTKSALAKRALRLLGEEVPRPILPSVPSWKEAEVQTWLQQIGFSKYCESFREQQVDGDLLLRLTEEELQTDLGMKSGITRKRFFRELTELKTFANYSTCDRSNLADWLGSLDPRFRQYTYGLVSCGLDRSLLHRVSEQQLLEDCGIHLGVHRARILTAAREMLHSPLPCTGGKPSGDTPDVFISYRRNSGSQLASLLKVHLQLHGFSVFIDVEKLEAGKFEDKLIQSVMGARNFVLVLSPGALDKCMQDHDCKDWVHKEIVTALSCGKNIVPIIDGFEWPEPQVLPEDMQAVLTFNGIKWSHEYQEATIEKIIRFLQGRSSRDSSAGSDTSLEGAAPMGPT

[18] = sensitizers of A549 cells to miR-34 induction, primary screen, imaging, A549 dox-inducible miR-34, nuclei and caspase counts (AID 1347080;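 active = compounds whose cell count with miR-34 switched on is under 0.7 times the count with it off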); conditions: A549 miR-34 inducible, Hoechst nuclei count, 48 h
[19] = MELAS cybrid survival, CellTiter-Glo 48 h, stronger effect = higher value
[20] = Rieske KO mouse fibroblast survival, CellTiter-Glo 72 h
[21] = stronger effect = lower value, cell number ratio, induced over uninduced
[22] = measured here: relative caspase fold change +Dox/-Dox
[23] = measured here: total cells with miR-34 induction, stronger effect = lower value
[24] = measured here: total cells without miR-34 induction

CNCCC(Oc1ccccc1OC)c1ccccc1 (stereo not given)
inactive: parasite load remaining [1] 99.2% and 34.1% | nuclear beta-catenin stimulation ([2]; at 10 µM) -0.2% | insulin secretion stimulation [3] 8% | viability decrease [4] -108% | tube area decrease [5] 0.4% | GLP1 secretion stimulation [6] 1.3% | inhibition of viability [7] 1.93% | viability decrease (inhibition) [8] 16.6% | viability decrease (inhibition) [9] -38.2% | remaining activity [10] 107% | z-score [11, 19] -0.579 and 0.865 | z-score [12] -0.245 and -0.495 and 0.12
99.6% and 98.5%: viability [1]
-0.0039 and 1.57: z-score [11, 20]
0.5%: nuclear beta-catenin stimulation ([2]; stimulation, at 2 µM)

CSCC[C@H](NC(=O)[C@H](Cc1c[nH]c2ccccc12)NC(=O)CCNC(=O)OC(C)(C)C)C(=O)N[C@@H](CC(=O)O)C(=O)N[C@@H](Cc1ccccc1)C(N)=O
active: AC50 [14] 935 nM
1.3%: nuclear beta-catenin stimulation ([2]; stimulation, at 2 µM)
inactive: nuclear beta-catenin stimulation ([2]; at 10 µM) 0.1% | insulin secretion stimulation [3] 0.8% | viability decrease [4] -19% | tube area decrease [5] 5.2% | GLP1 secretion stimulation [6] 0.3% | inhibition of viability [7] -11.9% | viability decrease (inhibition) [8] 23.6% | viability decrease (inhibition) [9] -23.3% | outcome [13] | outcome [15] | outcome [16] | remaining NAD [17] 10 nM

CC(=O)[C@H]1CC[C@H]2[C@@H]3CC=C4C[C@@H](O)CC[C@]4(C)[C@H]3CC[C@]12C
1.38 and 1.19: fold change [18, 22]
10500 and 11000: cell count [18, 24]
0.646 and 0.0253: z-score [11, 20]
1.6%: nuclear beta-catenin stimulation ([2]; stimulation, at 2 µM)
110% and 79.4% and 65.5%: viability [1]
8970 and 9160: cell count [18, 23]
inactive: parasite load remaining [1] 90.8% and 62.2% and 6.53% | nuclear beta-catenin stimulation ([2]; at 10 µM) 3% | insulin secretion stimulation [3] -2% | viability decrease [4] 7.55% | tube area decrease [5] 8.7% | GLP1 secretion stimulation [6] 1.9% | inhibition of viability [7] -2.4% | viability decrease (inhibition) [9] 18.9% | outcome [13] | outcome [14] | outcome [15] | outcome [16] | fold change [18, 21] 0.857 and 0.834 | z-score [11, 19] 0.44 and 0.49 | remaining NAD [17] 10 nM | z-score [12] -1.23
active: viability decrease (inhibition) [8] 82%

CCCCCOC(=O)Nc1nc(=O)n([C@@H]2O[C@H](C)[C@@H](O)[C@H]2O)cc1F
-1.4%: nuclear beta-catenin stimulation ([2]; stimulation, at 2 µM)
inactive: nuclear beta-catenin stimulation ([2]; at 10 µM) 0.5% | insulin secretion stimulation [3] -0.1% | viability decrease [4] -9.5% | tube area decrease [5] 5.3% | GLP1 secretion stimulation [6] -0.5% | inhibition of viability [7] 0.7% | viability decrease (inhibition) [8] -2% | viability decrease (inhibition) [9] -8.6% | outcome [13] | outcome [14] | outcome [15] | outcome [16] | remaining NAD [17] 10 nM

CCN[C@H]1C[C@H](C)S(=O)(=O)c2sc(S(N)(=O)=O)cc21
0.692 and 0.631: fold change [18, 22]
1.7%: nuclear beta-catenin stimulation ([2]; stimulation, at 2 µM)
inactive: parasite load remaining [1] 70.8% and 54% | nuclear beta-catenin stimulation ([2]; at 10 µM) 0.6% | insulin secretion stimulation [3] 2.65% | viability decrease [4] 10.3% | tube area decrease [5] -2.8% | GLP1 secretion stimulation [6] 2.1% | inhibition of viability [7] 4.1% | viability decrease (inhibition) [8] -12.1% | viability decrease (inhibition) [9] 3.2% | outcome [13] | outcome [14] | outcome [15] | outcome [16] | fold change [18, 21] 0.888 and 0.89 | z-score [11, 19] -0.0417 and -1.04 | z-score [12] 0.255
9940 and 10700: cell count [18, 24]
-0.635 and -0.666: z-score [11, 20]
8830 and 9540: cell count [18, 23]
73% and 119%: viability [1]

O=C(O)C(=O)Nc1cccc(-c2nn[nH]n2)c1
1.9%: nuclear beta-catenin stimulation ([2]; stimulation, at 2 µM)
inactive: nuclear beta-catenin stimulation ([2]; at 10 µM) 1.3% | insulin secretion stimulation [3] 4% | viability decrease [4] 19.5% | tube area decrease [5] 0.4% | GLP1 secretion stimulation [6] -3.2% | inhibition of viability [7] -2.9% | viability decrease (inhibition) [8] 32.2% | viability decrease (inhibition) [9] 9.1% | outcome [13] | outcome [14] | outcome [15] | outcome [16]

Cc1oc(=O)oc1CN1CCN(c2cc3c(cc2F)c(=O)c(C(=O)O)c2n3C(C)S2)CC1 (stereo not given)
inactive: nuclear beta-catenin stimulation ([2]; at 10 µM) 0.8% | insulin secretion stimulation [3] 1.6% | viability decrease [4] 35.8% | tube area decrease [5] 4.4% | GLP1 secretion stimulation [6] 2.3% | inhibition of viability [7] 38.1% | viability decrease (inhibition) [8] 26.1% | viability decrease (inhibition) [9] 1.4% | outcome [13] | outcome [14] | outcome [15] | outcome [16] | remaining NAD [17] 10 nM
1.4%: nuclear beta-catenin stimulation ([2]; stimulation, at 2 µM)
